Assay outcomes deposited in PubChem BioAssay by National Center for Advancing Translational Sciences (NCATS).
KB-V1 MDR tox: KB-V1 MDR subline cytotoxicity. 3.4% of 400,000 active. Potency, µM (top dose mostly 46.1 µM), usual class: cytotoxic. KB-V1 MDR cells viability, CellTiter-Glo, 72 h; also: % is scaled to controls: 0 for no effect and ±100 for the full control effect; nearly all actives have a fitted effect of over 60% in size
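Luminescent ATP read-out (CellTiter-Glo, 10 min) measures survival of drug-selected KB-V1 MDR cells after 72 h, 37 degrees C compound exposure. Medium: phenol-red-free DMEM, 10% FBS. Values from fitted concentration-response curves.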
KB-3-1 cytotox: KB-3-1 parental cell cytotoxicity. KB-3-1 viability, CellTiter-Glo ATP luminescence, 72 h. Potency, µM (doses to about 46.1 µM), hits mostly cytotoxic. 1.4% of 400,000 active. AID 1347075; also: % is scaled to controls: 0 for no effect and ±100 for the full control effect; nearly all actives have a fitted effect of over 60% in size
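Cytotoxicity in the drug-sensitive parental line KB-3-1 was scored as loss of CellTiter-Glo luminescence following 72 h incubation with compound. Values come from curve fitting of normalized concentration-response data.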
ATXN2 expr inh: reduces ATXN2 reporter expression in HEK-293 cells; Potency, µM (titrated, usually from 57 µM), for inactives: top-dose activity change, negative = inhibition, usual class: inhibitors; AID 1745845; HEK-293 ATXN2-luciferase reporter, luminescence, 24 h; 0.72% of 360,000 active; also: % is scaled to controls: 0 for no effect and ±100 for the full control effect; nearly all actives have a fitted effect of over 55% in size
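ATXN2-luciferase reporter cells (luciferase flanked by upstream and downstream ATXN2 gene portions) were treated 24 h at 37 °C with compounds at up to 57 uM. SteadyGlo luminescence gave expression; GF-AFC fluorescence gave viability.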
S2 tox: cell viability loss in ATXN counter-screen; S2 cells (HEK-293 line with an ATXN2-luciferase reporter) viability, CellTiter-Fluor protease fluorescence, 24 h; Potency, µM (top dose mostly 56.7 µM), most hits filed as cytotoxic; 0.49% of 400,000 active; AID 651635; also: nearly all actives have a fitted effect of over 40% in size
TGFb SMAD3 inh: TGF-b pathway inhibition; HepG2 CAGA-GFP TGF-b/SMAD3 reporter, GFP fluorescence, 18 h; TGF-beta stimulated, 500 pg/mL final; Potency, µM (highest dose often 46.1 µM), for inactives: top-dose activity, negative = inhibition, most hits filed as inhibitors; 1.2% of 410,000 active; AID 588855; also: % is scaled to controls: 0 for no effect and ±100 for the full control effect; nearly all actives have a fitted effect of over 65% in size
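First, reporter cells (HEPG2 CAGA-GFP) rested 2 h at 37 degrees C. Next, compounds were pinned in and TGF-beta added to 500 pg/mL final. After 18 h, GFP was imaged per cell and summed per well.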
HepG2 viability: HepG2 cytotoxicity, counter-screen for TGF-b inhibitors | HepG2 CAGA-GFP viability, ATP luminescence, 18 h | Potency, µM (top dose mostly 46.1 µM), for inactives: at the top dose activity change, negative = cytotoxicity, actives largely listed as cytotoxic | 0.76% of 410,000 active | AID 588856
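HepG2 CAGA-GFP cells (1000/well, DMEM with 1% FBS) received compound, then TGF-beta at 500 pg/mL final, and were incubated 18 hours at 37 degrees C. Viability was read by CellTiter-Glo luminescence. Media-only wells were set as complete cell-killing and DMSO as no toxicity.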
The depositor's hits bear a star; [ ] = remark or other dose. Hits are enriched below; roughly 5.9% of the tested compounds scored in any of these assays. Calls follow the shape of the dose curve; as a rule, active = well fitted curve in the direction sought with a large enough effect; inconclusive = small, poorly fitted or top-dose-only effect, or another doubt; inactive = no such curve, though single readings can be large; an effect the other way counts as inactive or inconclusive. Potency is read from the fitted curve at half-maximal effect.

Screening O=[N+]([O-])c1ccc(Nc2ccccc2)c2nonc12 returned KB-V1 MDR tox inactive, KB-3-1 cytotox inactive, TGFb SMAD3 inh inconclusive and HepG2 viability -33%.
Screening Cc1oc(-c2ccccc2F)nc1CN1CCC(C(=O)NCCc2ccccc2)CC1 returned KB-V1 MDR tox inactive, KB-3-1 cytotox inactive, ATXN2 expr inh -19%, S2 tox inactive, TGFb SMAD3 inh -9% and HepG2 viability -20%.
CN(Cc1ccccc1)S(=O)(=O)c1ccc(NC(=O)C2CCCO2)cc1 (stereo not given) was read as KB-V1 MDR tox inactive, KB-3-1 cytotox inactive, ATXN2 expr inh -13%, S2 tox inactive, TGFb SMAD3 inh -10% and HepG2 viability -5%.
Screening CN1C/C(=C/c2ccccc2[N+](=O)[O-])C(=O)/C(=C\c2ccccc2[N+](=O)[O-])C1 returned KB-V1 MDR tox inactive, KB-3-1 cytotox inconclusive, ATXN2 expr inh inconclusive, TGFb SMAD3 inh 3.2µM* and HepG2 viability -32%.
CCN(C(=O)c1cc2c(=O)n(CC)c3ccccc3c2s1)c1cccc(C(F)(F)F)c1 was read as KB-V1 MDR tox inactive, KB-3-1 cytotox inactive, ATXN2 expr inh 8%, S2 tox inactive, TGFb SMAD3 inh -20% and HepG2 viability -19%.
CC1Cc2ccccc2N1C(=O)CSc1nnc(Cc2ccccc2)n1CCc1ccccc1 (stereo not given) was read as KB-V1 MDR tox 3.3µM*, KB-3-1 cytotox inactive, ATXN2 expr inh inconclusive, S2 tox inconclusive, TGFb SMAD3 inh inconclusive and HepG2 viability 10%.
Screening O=C(/C=C/c1ccccc1[N+](=O)[O-])OCC(=O)c1ccccc1 returned KB-V1 MDR tox inactive, KB-3-1 cytotox inactive, ATXN2 expr inh 4%, S2 tox inactive, TGFb SMAD3 inh 3% and HepG2 viability -20%.
COc1ccc(NC(=O)c2ccco2)cc1NC(=O)COc1ccc(Cl)c(C)c1 was read as KB-V1 MDR tox inactive, KB-3-1 cytotox inactive, ATXN2 expr inh -26%, S2 tox inconclusive, TGFb SMAD3 inh -25% and HepG2 viability -32%.
`Cc1ccc(-c2csc(-c3cc4c([nH]c3=O)CC(c3ccccc3)CC4=O)n2)cc1` (stereo not given) gave KB-V1 MDR tox inconclusive, KB-3-1 cytotox 0.82µM*, ATXN2 expr inh -2%, S2 tox inactive, TGFb SMAD3 inh 31% and HepG2 viability -18%.
Screening COc1ccc(CNC(=O)C2Cc3c(-c4ccccc4Oc4ccccc4)ccnc3O2)cc1OC (stereo not given) returned KB-V1 MDR tox 15µM*, KB-3-1 cytotox inconclusive, ATXN2 expr inh -19%, S2 tox inactive, TGFb SMAD3 inh inconclusive and HepG2 viability -11%.
Screening COc1cc(CN(C(=S)NCC(=O)O)C2CCCC2)cc(OC)c1OC returned KB-V1 MDR tox inactive, KB-3-1 cytotox inactive, ATXN2 expr inh -11%[11.3 µM], S2 tox inactive, TGFb SMAD3 inh -6% and HepG2 viability 1%.
Screening O=C(NC(=S)Nc1cc(Cl)ccc1O)c1cccc(Br)c1 returned KB-V1 MDR tox inactive, KB-3-1 cytotox inactive, S2 tox inactive, TGFb SMAD3 inh 10µM* and HepG2 viability -41%.
`CCCCc1ccc(NC(=O)c2cc3c(=O)n4ccccc4nc3s2)cc1` gave KB-V1 MDR tox inactive, KB-3-1 cytotox inactive, ATXN2 expr inh -8%, S2 tox inactive, TGFb SMAD3 inh -11% and HepG2 viability -5%.
CCCCNS(=O)(=O)c1ccc2nc(-c3cccnc3)cc(C(=O)NCCCOC(C)C)c2c1 was read as KB-V1 MDR tox inactive, KB-3-1 cytotox inactive, ATXN2 expr inh 12%, S2 tox inactive, TGFb SMAD3 inh -6% and HepG2 viability -35%.
For O=C(/C=C/c1ccccc1Cl)NCCc1ccccc1 the results were KB-V1 MDR tox 16µM*, KB-3-1 cytotox inactive, ATXN2 expr inh 33%, S2 tox inactive, TGFb SMAD3 inh 30% and HepG2 viability -7%.
O=C(NCc1ccc2c(c1)OCO2)c1ccc2c(c1)N(Cc1ccccc1F)C(=O)c1ccccc1S2=O (stereo not given) was read as KB-V1 MDR tox inactive, KB-3-1 cytotox inactive, ATXN2 expr inh 10%, S2 tox inactive, TGFb SMAD3 inh 6% and HepG2 viability -1%.
O=C(NCC(F)(F)F)c1cc2c(c(-c3cccc(-c4ccccc4F)c3)n1)[C@H](CCO)N(C(=O)CC1CC1)C2 was read as KB-V1 MDR tox 16µM*, KB-3-1 cytotox inconclusive, ATXN2 expr inh inconclusive and S2 tox inconclusive.
For O=C(c1cccc(S(=O)(=O)N2CCc3ccccc32)c1)N1CCN(c2ccccn2)CC1 the results were KB-V1 MDR tox inconclusive, KB-3-1 cytotox 6.5µM*, ATXN2 expr inh -15%, S2 tox inconclusive, TGFb SMAD3 inh -27% and HepG2 viability -32%.
`Cc1c(C(=O)NCC2COc3ccccc3O2)oc2ccc(S(=O)(=O)N3CC(C)CC(C)C3)cc12` (stereo not given) gave KB-V1 MDR tox inconclusive, KB-3-1 cytotox inactive, ATXN2 expr inh -3%, S2 tox inactive, TGFb SMAD3 inh -23% and HepG2 viability -30%.
Screening CCN(CCCNc1ncnc2nc[nH]c12)c1cccc(C)c1 returned KB-V1 MDR tox inconclusive, KB-3-1 cytotox inactive, ATXN2 expr inh -19%, S2 tox inactive, TGFb SMAD3 inh inconclusive and HepG2 viability -22%.
For COCCCn1c(-c2ccc(S(=O)(=O)N3CCOCC3)cc2)csc1=Nc1ccccc1 the results were KB-V1 MDR tox inactive, KB-3-1 cytotox inconclusive, ATXN2 expr inh 32µM*, S2 tox inconclusive, TGFb SMAD3 inh -3% and HepG2 viability 0%.
`CN(C)S(=O)(=O)c1ccc(C(=O)Nc2ccc(S(=O)(=O)NC3=NCCCCC3)cc2)cc1` gave KB-V1 MDR tox inactive, KB-3-1 cytotox inactive, ATXN2 expr inh 8%, S2 tox inactive, TGFb SMAD3 inh -4% and HepG2 viability -15%.
Screening NNc1nnc2c3cc(F)ccc3n(CCc3ccccc3)c2n1 returned KB-V1 MDR tox inconclusive, KB-3-1 cytotox 23µM*, ATXN2 expr inh inconclusive, S2 tox inconclusive, TGFb SMAD3 inh -17% and HepG2 viability -24%.
For CCOC(=O)c1c(C)n(C)c2ccc(OCC(O)CN3CCC(C)CC3)cc12 (stereo not given) the results were KB-V1 MDR tox inactive, KB-3-1 cytotox inactive, ATXN2 expr inh -23%, S2 tox inactive, TGFb SMAD3 inh -1% and HepG2 viability -13%.
Cc1n[nH]c(C)c1CCc1nc2c3ccccc3nc(SCC(=O)Nc3ccc(F)cc3)n2n1 was read as KB-V1 MDR tox inactive, KB-3-1 cytotox inactive, ATXN2 expr inh inconclusive, S2 tox inconclusive, TGFb SMAD3 inh inconclusive and HepG2 viability 13µM*.
For CCOC(=O)c1cnc(-n2nc(C)cc2C)nc1NCc1ccccc1 the results were KB-V1 MDR tox 0.92µM*, KB-3-1 cytotox inconclusive, ATXN2 expr inh inconclusive, S2 tox inconclusive, TGFb SMAD3 inh inconclusive and HepG2 viability -38%.
